Assay outcomes deposited in PubChem BioAssay by National Center for Advancing Translational Sciences (NCATS).
An excerpt weighted towards active compounds, which were near 18% of everything screened.
PLK1 PBD inh = blocks phosphopeptide binding to human PLK1 polo-box domain; Plk1 PBD binding of FITC phosphopeptide, fluorescence polarization; P53350; AID 720504; Potency, µM, inactives show max response, negative = inhibition, hits mostly inhibitors; hit rate 2.8% among 360,000; further: series mostly up to about 57 µM; nearly all actives have a fitted effect of over 65% in size
GCN5L2 inh = blocks human GCN5L2 histone acetyltransferase; hit rate 0.21% among 390,000; Potency, µM (highest dose often 58.9 µM), without a hit: top-dose activity change, negative = inhibition, most hits filed as inhibitors; GCN5L2 HAT assay, ThioGlo1 CoA-SH fluorescence; Q92830
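Compounds, pin-transferred from DMSO stocks, meet 20nM GCN5L2 for 15 min before the reaction begins with H3(1-25) peptide (75uM) and acetyl-CoA (70uM). Thiol-reactive ThioGlo1 reports CoA release over 20 min at room temperature.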
TDP1 inh = blocks human tyrosyl-DNA phosphodiesterase 1. Q9NUW8. recombinant TDP1, AlphaScreen DNA substrate cleavage. hit rate 0.28% among 350,000. Potency, µM (top dose mostly 130 µM), for inactives: top-dose activity change, negative = inhibition, usual class: inhibitors; further: nearly all actives have a fitted effect of over 40% in size
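AlphaScreen read-out: signal falls as enzyme removes the 3' tyrosine-FITC from a 5'-biotinylated DNA oligo (15 nM, 5 min, RT). Enzyme was E. coli-made recombinant Tdp1 at 1 nM, exposed to compound for 15 min beforehand; beads 10 ug/ml, 10 min.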
VDR inh = blocks the human vitamin D receptor | hit rate 0.93% among 400,000 | VDR-SRC2-3 peptide fluorescence polarization, 2 h | Potency, µM, inactives show max response, negative = inhibition, most hits filed as inhibitors
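Inhibition of the VDR/SRC2-3 peptide interaction is quantified by fluorescence polarization. Compounds (23 nl, pintool) incubate with the reagents for 2 hours at ambient room temperature.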
DT40 TDP1 CPT = DT40-hTDP1 cell growth loss with CPT; chicken DT40 Tdp1-/-;hTDP1 cells + 20 nM CPT, ATP luminescence, 48 h; Potency, µM (titrated, usually from 46.2 µM), for the others: at the highest dose activity change, negative = growth inhibition, usual class: inhibitors; hit rate 12% among 420,000; AID 686979; further: nearly all actives have a fitted effect of over 55% in size
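Chicken DT40 Tdp1-/- cells stably complemented with human TDP1 were seeded at 400 cells/well in medium containing 20 nM camptothecin, exposed to pin-transferred compounds, and grown at 37 °C for at least 48 hr. Viability was read as ATP luminescence.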
DT40 TDP1 no CPT = qHTS for Inhibitors of human tyrosyl-DNA phosphodiesterase 1 (TDP1): qHTS in cells in absence of CPT | DT40 Tdp1-/- hTDP1 cells, no CPT, ATP luminescence, 48 h | Potency, µM (top dose mostly 46.2 µM), without a hit: at the highest dose activity change, negative = growth inhibition, usual class: inhibitors | hit rate 15% among 420,000; further: nearly all actives have a fitted effect of over 55% in size
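A cellular qHTS used chicken DT40 cells lacking endogenous Tdp1 but carrying stably transfected human TDP1. Compounds were applied without camptothecin, and cell growth kinetics were judged by ATP-dependent luminescence after ≥48 hr.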
* marks the source's active call; other numbers are inactive results; ? = inconclusive; / = not tested or not shown. The call rests on the fitted dose curve; in most records, active means well fitted curve in the direction sought with a large enough effect; inconclusive means small, poorly fitted or top-dose-only effect, or another doubt; inactive means no such curve, though single readings can be large; an effect the other way counts as inactive or inconclusive. On the % scale 0 is the no-effect control and ±100 the full control effect; potency means the concentration at half of the fitted maximal effect.

SMILES	PLK1 PBD inh	GCN5L2 inh	TDP1 inh	VDR inh	DT40 TDP1 CPT	DT40 TDP1 no CPT
CCSc1ncc(Cl)c(C(=O)Nc2ccccc2F)n1	-10%	0%	4%	-4%	0%	-15%
CCC(=O)N(CCC(Cc1ccccc1)c1ccc2c(c1)OCO2)Cc1ccccc1F (configuration not stated)	3%	-18%	3%	-13%	7.3µM*	4.6µM*
O=C(Nc1cccc(Cl)c1)OC1CCCCc2cccnc21 (configuration not stated)	-13%	-2%	3%	7%	13µM*	?
O=C(O)c1ccc(N=N/C(=N\Nc2ccc(C(=O)O)cc2)c2ccccc2)cc1	-16%	-2%	-4%	-7%	-27%	?
CCOc1c(Br)cc(C2NS(=O)(=O)N=C3CCCCCN32)cc1OC (configuration not stated)	-2%	-5%	2%	14%	?	16µM*
Cc1ccc(N2CCN(C(=O)c3c(C)oc4ncnc(N5CCCCC5)c34)CC2)c(C)c1	/	28%	-1%	8%	16µM*	7.3µM*
O=C1C=C(NCc2ccccc2)CCC1	-9%	-6%	-2%	5%	-4%	9%
Cc1cc(=O)[nH]c(N/N=C/c2ccccc2Cl)n1	-12%	-1%	/	7%	-21%	?
O=C(O)C/C(=C\c1cccc(NC(=O)c2ccccc2Cl)c1)c1nc2ccccc2s1	27µM*	-13%	/	-26%	?	?
CCC(C)NC(=O)CCC(=O)Nc1ccc2nc(N3CC(C)CC(C)C3)cc(C)c2c1 (configuration not stated)	-11%	-5%	0%	6%	-17%	16µM*
O=c1c2sccc2nc(SCc2ccc([N+](=O)[O-])cc2)n1Cc1ccccn1	-6%	-6%	0%	-5%	?	16µM*
O=C(c1n[nH]c2c1CCCC2)N1CCOc2ccc(C(O)C3CCCCC3)cc2C1 (configuration not stated)	/	/	/	/	-25%	-27%
Cc1ccc(NC(=O)Cn2c(=O)cc(-c3ccccc3)c3c(C)nn(C)c32)c(Cl)c1	/	-5%	6%	6%	-27%	-15%
Cc1ccc2cc(C#N)c(N3CCCN(S(=O)(=O)c4ccccc4)CC3)nc2c1C	-4%	/	/	12%	-9%	-13%
CCOCc1nc2nc(Cl)c(Cl)nc2[nH]1	-14%	/	/	/	-20%	-28%
CN(C)C(=O)c1ccc(-c2nc(N(C)C)c3ccccc3n2)cc1	/	-3%	?	8%	?	?
Cc1ccc(NC(=O)c2cccc3cccnc23)cc1	-4%	-3%	-1%	3%	?	18µM*
CCCCCC[n+]1c(-c2ccc(Cl)cc2Cl)csc1Nc1ccccc1	4%	-2%	0%	-4%	?	23µM*
O=C(CCc1ccccc1)NC(=S)Nc1ccc(S(=O)(=O)N2CCOCC2)cc1	-10%	-9%	0%	-4%	?	16µM*
COc1ccc(-n2nc([N+](=O)[O-])c(=NCCCN3CCCC3=O)n2O)cc1	-5%	-3%	3%	-37%	?	?
COC(=O)CNC(=O)C1(C)C=CCN1C(=O)c1ccccc1 (configuration not stated)	?	1%	4%	?	-7%	1%
CC1(C)Cc2c(cnn2-c2ccc(F)cc2)C(NC(=O)CCN2CCCCC2=O)C1 (configuration not stated)	4%	-7%	4%	-13%	-13%	-25%
COc1ccc(C(C)NC(=O)C2CCN(CCOc3ccc(Cl)cc3Cl)CC2)cc1OC (configuration not stated)	-3%	/	/	/	23µM*	23µM*
COC(=O)C(CO)NC(=O)C1CCCN1C(=O)CNC(=O)OCc1ccccc1 (configuration not stated)	-3%	-5%	/	7%	4%	-1%
Cc1cc(C)c(-n2c(C)cc(/C=C3/NC(=O)NC3=O)c2C)c(C)c1	-5%	-11%	8%	6%	?	15µM*
SMILES	PLK1 PBD inh	GCN5L2 inh	TDP1 inh	VDR inh	DT40 TDP1 CPT	DT40 TDP1 no CPT
Nn1c(SCC(=O)Nc2cccnc2Cl)nnc1-c1ccccc1	4.7µM*	?	2%	79µM*	?	-16%
N#Cc1cccc(CS(=O)(=O)c2nnnn2C2CCCCC2)c1	/	/	7%	?	/	/
O=C1CN(S(=O)(=O)c2c(F)cccc2F)CCN1S(=O)(=O)c1ccc2c(c1)OCCO2	/	/	-2%	/	/	/
CCOC(=O)[C@]12CCC=C1N(CCC1=CCCCC1)C(=O)[C@H](CC(=O)NCC1CCCCC1)C2	-7%	/	/	/	23µM*	?
Oc1ccccc1Nc1ccccn1	6%	-5%	/	-5%	0%	-9%
COC(=O)c1ccccc1CCC(C)=O	-6%	1%	-2%	8%	?	16µM*
COc1ccc2nc(N3C(=O)C(O)=C(C(=O)c4ccco4)C3c3ccc(OC)c(OC)c3)sc2c1 (configuration not stated)	-13%	/	/	/	?	?
Cc1ccc(C)c(C(=O)CSc2nc(-c3ccccc3)nc3c2CCCC3)c1	/	-6%	/	-15%	?	?
COc1ccc(N2CCN(C(=O)c3ccc(COc4ccc([N+](=O)[O-])cc4)o3)CC2)cc1	-2%	?	9%	6%	10µM*	10µM*
CC1(C(=O)Nc2ccccc2)CCN1C(=O)C1(c2ccc(Cl)cc2)CC1 (configuration not stated)	1%	/	/	/	?	3.7µM*
CCCc1nc2ccccc2c(=O)n1/N=C/c1c(C)[nH]n(-c2ccc(C)cc2)c1=O	-20%	-10%	12%	0%	21µM*	12µM*
COc1ccc(F)cc1-c1cc(C(=O)NCc2ccc(C(F)(F)F)cc2)[nH]n1	0%	/	/	/	23µM*	16µM*
